Peg3 promoter = reduces Peg3 promoter-driven luciferase expression in HeLa; HeLa PEG-Prom luciferase reporter, luminescence, overnight; inhibition, % at 20 µM; hit rate 1.7% among 360,000; AID 588405;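 active means inhibition of at least 50% at 20 µM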
LGR2 inh = inhibitors of bursicon-induced Drosophila LGR2 receptor cAMP signaling. HEK293 LGR2, CRE-luciferase, bursicon-stimulated, 4 h. inhibition, % at 9.99 µM. hit rate 0.35% among 380,000. AID 720647;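 active means drop in luminescence signal, shown as inhibition above about 50% in the replicate tests, limit read from the data, passing the limit was not always enough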;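 further: agonist challenge used bursicon conditioned medium at about half maximal strength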
HSP90 inh = HSP90 refolding inhibition in rabbit reticulocyte lysate | luciferase refolding luminescence, 3 h | inhibition, % at 5.6 µM | hit rate 0.91% among 290,000 | AID 1789;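 active means inhibition above the screen-wide mean plus 3 SD, computed separately per campaign, cut at about 16% in these data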;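 further: inhibitors lower the luminescence because luciferase stays unfolded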
Mdm2-MdmX inh = disrupts the human Mdm2-MdmX interaction; O15151+Q00987; SaOS-2 split-luciferase Mdm2/MdmX complementation, luminescence; inhibition, % at 8 µM; hit rate 3% among 330,000;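 active means inhibition of at least 50% at 8 µM in the primary screen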
CF NFkB block = blocks PAF-induced NF-kB reporter in cystic fibrosis cells; KKLEB NF-kB-GFP reporter, GFP fluorescence overnight; inhibition, % at 5 µM; hit rate 0.86% among 360,000;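 active means at least 50% inhibition at 5 µM, scaled per plate between neutral and stimulator controls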;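 further: PAF is a Pseudomonas aeruginosa culture filtrate used as stimulus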
KKLEB cytotox = reduces viability of KKLEB cystic fibrosis airway cells. KKLEB CF airway cells viability, ATPlite luminescence, overnight; hits give low values; cells stimulated with P. aeruginosa culture filtrate. activity change (cytotoxicity), % at 5 µM. hit rate 0.36% among 360,000;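 active means corrected activity change at or below -50% at 5 µM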
Mdm2 MdmX conf = confirmation of human Mdm2/MdmX interaction inhibitors | AID 489028 | Mdm2-MdmX binding, luminescent assay | hit rate 55% among 10,000 | inhibition, % at 8 µM | shares compounds with Mdm2-MdmX inh; in the data active means inhibition above about 40%
FLuc counter = counter-screen for Mdm2/MdmX inhibitors: full-length luciferase; SaOS-2 full-length luciferase counterscreen, luminescence; shares compounds with Mdm2-MdmX inh; hit rate 77% among 6,200; inhibition, % at 8 µM; AID 504607;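 active means mean inhibition at 8 µM reaching about 37%, which flags the compound as non-specific, limit read from the data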;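 further: p53-null SaOS-2 cells with luciferase driven by a doxycycline-inducible promoter; compound on cells about two nights before reading with doxycycline added after day one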
A number is an active result; . = inactive; / = no result given. Most compounds without a hit are left out; they make up all but 3.6% or so of the library.

SMILES | Peg3 promoter | LGR2 inh | HSP90 inh | Mdm2-MdmX inh | CF NFkB block | KKLEB cytotox | Mdm2 MdmX conf | others
Oc1c(CN2CCCCC2)cc(Br)c2cccnc12 | . | / | . | 76.8 | . | . | 74.7 | FLuc counter=36.3
COc1cccc(CN2[C@H](CO)[C@@H](c3ccccc3)C23CN(C(=O)C2CCC2)C3)c1 | / | . | / | / | / | / | /
COc1cc(N=c2c([N+](=O)[O-])nn(-c3ccc4c(c3)OCCO4)n2O)cc(OC)c1 | . | . | . | 59 | . | . | .
S=C(c1cn(CCOc2ccccc2)c2ccccc12)N1CCCC1 | . | / | . | . | . | . | /
O=C(C[C@H]1CC[C@H](NC(=O)c2ccncc2)[C@H](CO)O1)NCC1CC1 | / | . | / | / | / | / | /
Cc1ccc(C)c(N2CCN(C(=O)C(Cc3ccccc3)n3cccc3)CC2)c1 (stereo not drawn) | . | . | . | 50.1 | . | . | .
NS(=O)(=O)c1ccc(CNC(=O)c2cc(-c3ccccn3)nc3ccc(Cl)cc23)cc1 | . | . | . | 51.0 | . | . | .
COc1ccc(-c2cc3c(=O)n(CC(=O)NCc4ccc(Cl)cc4)ncn3n2)cc1 | . | . | . | 64 | . | . | .
Cc1noc(C)c1NC(=O)N(C)C[C@@H]1OCCCC[C@@H](C)Oc2ccc(NS(=O)(=O)c3ccc(Cl)cc3)cc2C(=O)N([C@H](C)CO)C[C@@H]1C | / | . | / | / | / | / | /
COc1cc(C#Cc2c(-c3cncn3C)n(C)c3ccc(-c4ccc(CN5CCOCC5)cc4)cc23)cc(OC)c1 | . | . | / | 70 | . | . | .
COc1ccc2nc(C)cc(Nc3ccc(N4CCN(C)CC4)cc3)c2c1 | 110.8 | . | . | 99.0 | . | . | 89.6 | FLuc counter=36.5
CCOc1ccc2cc(C(=O)NCc3ccccc3)c(=N)oc2c1 | . | . | . | . | . | . | /
O=C(CSc1nnnn1-c1ccccc1)Nc1ncc(Cc2cccc(Cl)c2Cl)s1 | . | / | . | 56.2 | . | . | .
O=c1c2ccccc2nc(COc2ccccc2)n1/N=C/c1cn[nH]c1-c1ccccc1 | . | . | . | . | . | . | /
CCN(C(=O)c1ccc2c(Cl)c3c(nc2c1)CCC3)c1ccc(C)c(C)c1 | . | . | . | 53 | . | . | 43 | FLuc counter=82
Cc1cccc([C@@H]2[C@@H]3C(=O)N(Cc4ccccc4)C(=O)[C@@H]3[C@]3(Cc4ccccc4)C(=O)N(c4ccc(C(F)(F)F)cc4)C(=O)N23)c1 | . | . | / | 99 | . | . | 100 | FLuc counter=49
Cc1c(CCOC(=O)CC23CC4CC(CC(C)(C4)C2)C3)sc[n+]1CC(=O)c1ccccc1 | 84 | . | . | 54 | . | . | .
CCc1ccccc1Nc1nc(N)nc(COC(=O)c2cccn2C)n1 | . | / | . | 54 | . | . | 62 | FLuc counter=196
C[C@@H]1CN([C@H](C)CO)C(=O)c2cc(NC(=O)Nc3ccccc3)ccc2O[C@@H]1CN(C)S(=O)(=O)c1ccc(F)cc1 | / | . | / | / | / | / | /
Cc1cccc(NC(=O)c2nc[nH]c2C(=O)NCCN(CCNC(=O)c2[nH]cnc2C(=O)Nc2cccc(C)c2)CCNC(=O)c2[nH]cnc2C(=O)Nc2cccc(C)c2)c1 | . | . | / | 85.9 | . | . | 50.5 | FLuc counter=38.8
CCOC(=O)c1cc(CC)sc1NC(=O)COc1ccc2c(C)cc(=O)oc2c1 | . | . | . | 82 | . | . | 43 | FLuc counter=46
C[C@H](CO)N1C[C@H](C)[C@H](CN(C)C(=O)c2cccc(F)c2)Oc2cc(-c3cncnc3)ccc2S1(=O)=O | / | . | / | / | / | / | /
COc1cccc(-c2cc(C(=O)Nc3cc(C)nn3-c3ccccc3)no2)c1 | . | / | . | 64.6 | . | . | .
CC(C)(C)c1ccc(Cn2c(=N)n(CC(O)c3ccco3)c3ccccc32)cc1 (stereo not drawn) | 105 | / | . | 98 | . | . | 84 | FLuc counter=40
COCCOC(=O)c1[nH]c2c(c1C)C(=O)CC(c1ccc(F)cc1)C2 (stereo not drawn) | . | . | . | . | . | . | /
CCOC(=O)C(=O)/C(C#N)=C/Nc1ccccc1 | . | / | . | . | . | . | /
OC(c1ccccc1)(c1ccccc1)C1CCN(CCCOc2ccc(-c3ccc(F)cc3F)cc2)CC1 | / | . | / | / | / | / | /
COc1cccc(NC(=O)N2C[C@H](O)COC[C@H]3O[C@H](CC(=O)NCc4ccccc4F)CC[C@@H]32)c1 | / | . | / | / | / | / | /
O=C(C[C@@H]1C[C@@H]2c3cc(NC(=O)Nc4ccccc4F)ccc3O[C@@H]2[C@H](CO)O1)NCC1CC1 | / | . | / | / | / | / | /
COC(=O)/C(=C\c1ccc(O)cc1)c1nc2ccccc2[nH]1 | . | . | . | . | . | . | /
